In the supplement of paper PMC8728848:
This is one part of a sample in which the strongest signals are shown more often than they occur.

Legend:
Experiment in all cases: glycan array binding signal (z-score within array); higher = stronger binding
Conditions in all cases: glycan notation: IUPAC condensed, linker removed
[1] = target: Fuc(a1-2)Gal(b1-3)GlcNAc(b1-2)Man(a1-3)[Fuc(a1-2)Gal(b1-3)GlcNAc(b1-2)Man(a1-6)]Man(b1-4)GlcNAc(b1-4)GlcNAc
Outline: (§1)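 The binding signal is a Z-score computed within each array and averaged over linkers. Arrays of the same protein sequence at different concentrations or buffers were also averaged together. Data originate from 3228 arrays in the Consortium for Functional Glycomics database, kept only where the protein sequence was available.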

[2] = target: Fuc(a1-2)Gal(b1-4)[Fuc(a1-3)]GlcNAc(b1-3)[Neu5Ac(a2-6)Gal(b1-4)GlcNAc(b1-6)]Gal(b1-4)Glc
Outline: as §1

[3] = target: Fuc(a1-2)Gal6S(b1-4)Glc6S
Outline: as §1

[4] = target: Fuc(a1-2)[Gal(a1-3)]Gal(b1-3)GlcNAc(b1-2)Man(a1-3)[Fuc(a1-2)[Gal(a1-3)]Gal(b1-3)GlcNAc(b1-2)Man(a1-6)]Man(b1-4)GlcNAc(b1-4)GlcNAc
Outline: as §1

[5] = target: Fuc(a1-2)[GalNAc(a1-3)]Gal(b1-3)GlcNAc(b1-3)GalNAc
Outline: as §1

[6] = target: Fuc(a1-2)[GalNAc(a1-3)]Gal(b1-4)GlcNAc(b1-2)Man(a1-3)[Fuc(a1-2)[GalNAc(a1-3)]Gal(b1-4)GlcNAc(b1-2)Man(a1-6)]Man(b1-4)GlcNAc(b1-4)[Fuc(a1-6)]GlcNAc
Outline: as §1

[7] = target: Fuc(a1-4)GlcNAc
Outline: as §1

[8] = target: Gal(a1-3)Gal(b1-3)GlcNAc(b1-2)Man(a1-3)[Gal(a1-3)Gal(b1-3)GlcNAc(b1-2)Man(a1-6)]Man(b1-4)GlcNAc(b1-4)GlcNAc
Outline: as §1

[9] = target: Gal(a1-3)[Gal(a1-4)]Gal(b1-4)GlcNAc
Outline: as §1

[10] = target: Gal(b1-3)GalNAc(a1-3)[Fuc(a1-2)]Gal(b1-4)Glc
Outline: as §1

[11] = target: Gal(b1-3)GalNAc(b1-4)[Neu5Ac(a2-3)]Gal(b1-4)Glc
Outline: as §1

[12] = target: Gal(b1-3)GlcNAc(b1-3)Gal(b1-4)[Fuc(a1-3)]GlcNAc(b1-6)[Gal(b1-3)GlcNAc(b1-3)]Gal(b1-4)Glc
Outline: as §1

[13] = target: Gal(b1-4)GalNAc(a1-3)[Fuc(a1-2)]Gal(b1-4)GlcNAc
Outline: as §1

[14] = target: Gal(b1-4)GlcNAc(b1-2)[Gal(b1-4)GlcNAc(b1-6)]Man(a1-6)[Gal(b1-4)GlcNAc(b1-2)Man(a1-3)]Man(b1-4)GlcNAc(b1-4)GlcNAc
Outline: as §1

[15] = target: Gal(b1-4)GlcNAc(b1-2)[Gal(b1-4)GlcNAc(b1-6)]Man(a1-6)[GlcNAc(b1-4)][Gal(b1-4)GlcNAc(b1-2)[Gal(b1-4)GlcNAc(b1-4)]Man(a1-3)]Man(b1-4)GlcNAc(b1-4)[Fuc(a1-6)]GlcNAc
Outline: as §1

[16] = target: Gal(b1-4)GlcNAc(b1-3)Gal(b1-3)GalNAc
Outline: as §1

[17] = target: Gal(b1-4)GlcNAc(b1-3)Gal(b1-4)GlcNAc(b1-3)Gal(b1-4)GlcNAc(b1-3)Gal(b1-4)GlcNAc(b1-2)[Gal(b1-4)GlcNAc(b1-3)Gal(b1-4)GlcNAc(b1-3)Gal(b1-4)GlcNAc(b1-3)Gal(b1-4)GlcNAc(b1-6)]Man(a1-6)[Gal(b1-4)GlcNAc(b1-3)Gal(b1-4)GlcNAc(b1-3)Gal(b1-4)GlcNAc(b1-3)Gal(b1-4)GlcNAc(b1-2)Man(a1-3)]Man(b1-4)GlcNAc(b1-4)[Fuc(a1-6)]GlcNAc
Outline: as §1

[18] = target: Gal(b1-4)GlcNAc(b1-3)Gal(b1-4)GlcNAc(b1-3)GalNAc
Outline: as §1

[19] = target: Gal3S(b1-4)Glc
Outline: as §1

[20] = target: Gal3S(b1-4)[Fuc(a1-3)]Glc6S
Outline: as §1

[21] = target: Gal3S6S(b1-4)GlcNAc6S
Outline: as §1

[22] = target: Gal4S6S(b1-4)GlcNAc
Outline: as §1

[23] = target: Gal6P(b1-4)GlcNAc
Outline: as §1

[24] = target: Gal6S(b1-3)GlcNAc
Outline: as §1

[25] = target: GalNAc(b1-3)Gal(a1-4)Gal(b1-4)GlcNAc
Outline: as §1

[26] = target: GalNAc(b1-4)GlcNAc
Outline: as §1

[27] = target: GalNAc(b1-4)GlcNAc(b1-2)Man(a1-3)[GalNAc(b1-4)GlcNAc(b1-2)Man(a1-6)]Man(b1-4)GlcNAc(b1-4)GlcNAc
Outline: as §1

[28] = target: GalNAc3S(b1-4)GlcNAc
Outline: as §1

[29] = target: Glc(a1-6)Glc(a1-6)Glc(a1-6)Glc
Outline: as §1

[30] = target: GlcNAc(a1-4)Gal(b1-4)GlcNAc(b1-3)Gal(b1-4)Glc
Outline: as §1

[31] = target: GlcNAc(a1-4)Gal(b1-4)GlcNAc(b1-3)Gal(b1-4)[Fuc(a1-3)]GlcNAc(b1-3)Gal(b1-4)[Fuc(a1-3)]GlcNAc
Outline: as §1

[32] = target: GlcNAc(b1-2)Man(a1-3)[GlcNAc(b1-2)Man(a1-6)]Man(b1-4)GlcNAc(b1-4)[Fuc(a1-6)]GlcNAc
Outline: as §1

[33] = target: GlcNAc(b1-3)Gal(b1-4)GlcNAc(b1-2)Man(a1-3)[GlcNAc(b1-3)Gal(b1-4)GlcNAc(b1-2)Man(a1-6)]Man(b1-4)GlcNAc(b1-4)[Fuc(a1-6)]GlcNAc
Outline: as §1

[34] = target: GlcNAc(b1-3)Gal(b1-4)GlcNAc(b1-6)[Gal(b1-3)]GalNAc
Outline: as §1

[35] = target: GlcNAc(b1-6)GalNAc
Outline: as §1

[36] = target: Man(a1-2)Man(a1-3)[Man(a1-2)Man(a1-6)]Man
Outline: as §1

[37] = target: Man(a1-2)Man(a1-3)[Man(a1-2)Man(a1-6)]Man(a1-6)[Man(a1-2)Man(a1-2)Man(a1-3)]Man
Outline: as §1

[38] = target: Man(a1-2)Man(a1-6)[Man(a1-3)]Man(a1-6)[Man(a1-2)Man(a1-2)Man(a1-3)]Man
Outline: as §1

[39] = target: Man(a1-3)[Man(a1-6)]Man(a1-6)[Man(a1-3)]Man
Outline: as §1

[40] = target: Man(a1-6)Man
Outline: as §1

[41] = target: Neu5Ac(a2-3)Gal(b1-3)GalNAc
Outline: as §1

[42] = target: Neu5Ac(a2-3)Gal(b1-4)GlcNAc
Outline: as §1

[43] = target: Neu5Ac(a2-3)Gal(b1-4)GlcNAc(b1-3)Gal(b1-3)GlcNAc
Outline: as §1

[44] = target: Neu5Ac(a2-3)Gal(b1-4)GlcNAc(b1-6)[Gal(b1-3)]GalNAc
Outline: as §1

[45] = target: Neu5Ac(a2-3)Gal(b1-4)[Fuc(a1-3)]GlcNAc(b1-3)GalNAc
Outline: as §1

[46] = target: Neu5Ac(a2-3)GalNAc
Outline: as §1

[47] = target: Neu5Ac(a2-6)Gal(b1-4)GlcNAc(b1-2)Man(a1-3)[GlcNAc(b1-2)Man(a1-6)]Man(b1-4)GlcNAc(b1-4)GlcNAc
Outline: as §1

[48] = target: Neu5Ac(a2-8)Neu5Ac(a2-8)Neu5Ac(a2-3)[Gal(b1-3)GalNAc(b1-4)]Gal(b1-4)Glc
Outline: as §1

[49] = target: Neu5Gc(a2-8)Neu5Gc(a2-3)Gal(b1-4)GlcNAc
Outline: as §1

B1: GS13455A-bfa-343-25-343 (Bacteroides fragilis) (protein)
chain: KDEIQIVDQDTSWQMDNKYIEEDIREQLGIDPFTDLVYLGYYGNPYTQLEAINDLVNTTLVGKNELSFKVKVTKPYKEDIKVNLMKEDKLVTDFPEMAEGIPLFPSENCTFEGGVLKAGELETTVKLTLKDVEKLNNLSGYVMAIKLTMEGSHEHLAIARTRSSYFVKLNLSIRLDNIDSSNKKIEGKGFNKEISFKSDIRPDKLGSLNDGNFTANNWYTSNANNYLTIILPEKQSLKGFRLDTNTSPSGSYMLKSCRVMVETPDGNWVNHGVFDRKSMDGIAYISFKKPVECTKVRFENMMAFNGRFSVDVNEVTAFR
[1]
  glycan array binding signal (z-score): -0.69
[2]
  glycan array binding signal (z-score): -0.309
[3]
  glycan array binding signal (z-score): 0.254
[4]
  glycan array binding signal (z-score): -0.738
[5]
  glycan array binding signal (z-score): 2.29
[6]
  glycan array binding signal (z-score): 1.46
[7]
  glycan array binding signal (z-score): 20.2
[8]
  glycan array binding signal (z-score): -0.044
[9]
  glycan array binding signal (z-score): 1.91
[10]
  glycan array binding signal (z-score): -0.504
[11]
  glycan array binding signal (z-score): -0.051
[12]
  glycan array binding signal (z-score): -0.016
[13]
  glycan array binding signal (z-score): -0.716
[14]
  glycan array binding signal (z-score): -0.11
[15]
  glycan array binding signal (z-score): -0.04
[16]
  glycan array binding signal (z-score): 0.107
[17]
  glycan array binding signal (z-score): 0.144
[18]
  glycan array binding signal (z-score): -0.065
[19]
  glycan array binding signal (z-score): 1.7
[20]
  glycan array binding signal (z-score): 1.38
[21]
  glycan array binding signal (z-score): 1.68
[22]
  glycan array binding signal (z-score): 0.197
[23]
  glycan array binding signal (z-score): -0.523
[24]
  glycan array binding signal (z-score): -0.365
[25]
  glycan array binding signal (z-score): 1.43
[26]
  glycan array binding signal (z-score): -0.125
[27]
  glycan array binding signal (z-score): 1.75
[28]
  glycan array binding signal (z-score): -0.39
[29]
  glycan array binding signal (z-score): -0.604
[30]
  glycan array binding signal (z-score): 0.059
[31]
  glycan array binding signal (z-score): 1.64
[32]
  glycan array binding signal (z-score): -0.409
[33]
  glycan array binding signal (z-score): 0.601
[34]
  glycan array binding signal (z-score): -0.194
[35]
  glycan array binding signal (z-score): -0.656
[36]
  glycan array binding signal (z-score): -0.554
[37]
  glycan array binding signal (z-score): -0.701
[38]
  glycan array binding signal (z-score): 0.988
[39]
  glycan array binding signal (z-score): -0.129
[40]
  glycan array binding signal (z-score): 0.205
[41]
  glycan array binding signal (z-score): 0.08
[42]
  glycan array binding signal (z-score): -0.152
[43]
  glycan array binding signal (z-score): 0.34
[44]
  glycan array binding signal (z-score): -0.414
[45]
  glycan array binding signal (z-score): 3.25
[46]
  glycan array binding signal (z-score): -0.681
[47]
  glycan array binding signal (z-score): 0.878
[48]
  glycan array binding signal (z-score): -0.113
[49]
  glycan array binding signal (z-score): 0.527
